# Assay outcomes (PubChem BioAssay)
# A selection: hits, their analogues and other compounds. The true share with any hit is near 21%.
# SARS PLP yeast – SARS-CoV PLP inhibition in yeast. 330,000 compounds, 0.19% hits. S. cerevisiae expressing SARS-CoV PLpro, growth rescue. Potency, µM (doses to about 32.9 µM), for the others: at the highest dose activity, positive = growth rescue, usual class: activators; note: potency is the fitted concentration of half-maximal effect; 0% is about no effect; nearly all actives have a fitted effect of over 55% in size
# Shiga toxin inh – Shiga toxin inhibition | Vero cells, Shiga toxin protein synthesis inhibition reporter | inhibition, % at 38.7 µM | 290,000 compounds, 9.2% hits; in the data active = inhibition mostly above about 28%, no sharp cut-off; inactive = mostly below about 43%; note: 0% is about no effect
# Pf growth 48h – inhibits P. falciparum growth in the first generation, 48 h | P. falciparum luciferase growth in erythrocytes, 48 h | Potency, µM (highest dose often 28.7 µM), inactives show at the top dose activity change, negative = inhibition, actives largely listed as inhibitors | 310,000 compounds, 5.9% hits; active = well fitted inhibition curve with a large enough effect; inconclusive = small, poorly fitted or top-dose-only effect, or another doubt; inactive = no such curve, though single readings can be large or run the other way; note: potency is the fitted concentration of half-maximal effect; % is set by controls: 0 for no effect and ±100 for the full control effect
#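 Luciferase-expressing parasites in RBCs, 2% Hct / 0.1% parasitemia final; RPMI 1640 + 0.5% Albumax; 37 C, 5% CO2, one generation; luminescence read-out, lower signal = inhibition.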
# NS1 inh – blocks influenza NS1 protein function | Potency, µM (titrated, usually from 46.1 µM), inactives show at the highest dose activity, positive = more growth | 270,000 compounds, 0.4% hits | AID 2326; note: potency is the fitted concentration of half-maximal effect; actives are rising curves; nearly all actives have a fitted effect of over 50% in size
#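 S. cerevisiae expressing influenza A NS1, grown in glucose, washed, then diluted 1:100 into pH 6.0 -URA galactose medium with 23 nl compound. Growth recovery read as OD600; NS1-free strain serves as control.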
# CHX counter – affects cycloheximide protein synthesis inhibition readout, counter-screen | AID 2314 | 300,000 compounds, 12% hits | cell reporter, cycloheximide protein synthesis inhibition counterscreen | max response, %; in the data active = max response mostly above about 13%, no sharp cut-off; inactive = mostly below about 14%; note: read at 38.3 µM for the half of the compounds with a filed dose; 0% is about no effect
# Pf growth 96h – P. falciparum growth inhibition at 96 hours; P. falciparum luciferase reporter growth, 96 h; AID 504834; 320,000 compounds, 6.9% hits; Potency, µM (highest dose often 28.7 µM), without a hit: at the highest dose activity change, negative = inhibition, most hits filed as inhibitors; active = well fitted inhibition curve with a large enough effect; inconclusive = small, poorly fitted or top-dose-only effect, or another doubt; inactive = no such curve, though single readings can be large or run the other way; note: potency is the fitted concentration of half-maximal effect; % is set by controls: 0 for no effect and ±100 for the full control effect
#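 Two-generation exposure (96 h) targets delayed-death phenotype. Reporter parasites carrying integrated firefly luciferase, in red cells at 2% hematocrit and 0.05% parasitemia final, kept at 37 C, 5% CO2; luminescence loss indicates inhibition.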
# The depositor's hits bear a star; ? = inconclusive; . = no result shown; + = active, no number; [ ] = another dose, or the depositor's remark. Unless noted, calls come from the whole dose curve.
SMILES,SARS PLP yeast,Shiga toxin inh,Pf growth 48h,NS1 inh,CHX counter,Pf growth 96h
COC(=O)C1=C(C)NC(C)=C(C(=O)OC)C1C(=O)OCC(=O)c1ccc(Br)cc1,2.7%,.,-23.8%,.,.,-24.2%
O=C(O)CC(O)CC(O)/C=C/c1c(C2CC2)nc2ccccc2c1-c1ccc(F)cc1 (stereo not drawn),.,.,-0.2%,.,.,-6.5%
O=C(CSc1nc2ccccc2o1)Nc1cc(C(F)(F)F)ccc1N1CCOCC1,-12.8%,-11.9,11.7µM*,5.6%,-2.6,.
CCCCNC(=O)CC1Nc2ccccc2NC1=O (stereo not drawn),2.4%,-2.4,-5.2%,-8.7%,3.0,-4.7%
COCCNC(=S)N1CCC(C(=O)c2ccc3c(c2)OCCO3)CC1,-1.6%,74.2,53.9%,.,45.7*,-14.9%
COc1cc(OC)cc(C(=O)NC2CCSc3ccccc32)c1 (stereo not drawn),13.3%,12.0,-22.7%,13.4%,-2.3,?
Cc1cc(C(=O)N/N=C/c2ccc([N+](=O)[O-])o2)c(C)o1,-2.7%,-2.2,3.7µM*,-1.9%,1.3,3.29µM*
CCOC(=O)c1sc(NC(=O)CSc2nnc(C)s2)c(C(=O)OCC)c1C,-0.5%,-3.6,9.28µM*,-31.2%,-3.7,?
CCOC(=O)c1csc(-c2ccc([N+](=O)[O-])cc2)n1,0.2%,89.6*,60.5%,.,40.3*,28.4%
COC(CNC(=O)c1ccc(CS(=O)(=O)c2ccc(C)cc2)o1)OC,-1.7%,-4.5,8.8%[0.00184 µM],2.3%,-3.2,2.62µM*
O=C(Nc1nc(-c2ccc(Cl)s2)cs1)c1ccncc1,7.0%,22.6,-12.3%,-6.2%,14.8,10.4µM*
CCOC(=O)C1CCCN(c2c(NCCc3ccc(C)cc3)c(=O)c2=O)C1 (stereo not drawn),0.4%,-1.7,?,-2.9%,0.9,-24.9%
CC(C)(C)c1cc[n+](CC(=O)Nc2cc(C(F)(F)F)ccc2N2CCOCC2)cc1,2.0%,21.0,?,.,-1.8,?
CCN1C(=O)[C@@H]2[C@@H](c3ccc(-c4ccc(Cl)c(Cl)c4)cc3)N3CCCC[C@@]3(C(=O)OC)[C@@H]2C1=O,0.4%,.,0.4%,.,.,?
COc1ccc(Nc2ncnc3c2cnn3-c2cccc(C)c2)cc1OC,0.2%,26.8,20.2%,3.3%,-2.1,11.0%
COC(=O)C1=C(C)NC(=S)NC1c1ccco1 (stereo not drawn),-2.0%,27.9,-5.0%,.,-2.2,24.7%
O=C(Cc1cccc([N+](=O)[O-])c1)Nc1ccc(C(=O)N2CCCCC2)cc1,2.6%,.,.,.,.,.
Cc1ccc(-c2noc(CCC(=O)N(C)c3ccccc3C)n2)cc1,-17.4%,22.9,?,-42.4%,-1.2,23.4%
CCc1ccc(NC(=O)COc2ccc(/C=C(/C#N)c3nc4ccccc4[nH]3)cc2OC)cc1,17.5%,+,2.62µM*,?,22.1*,?
O=C(Nc1ccccc1)NN(C(=O)CCl)c1ccccc1,22.4%,24.1,13.1µM*,10.5%,14.4,?
C[C@H]1C[C@@H](C)C(=O)[C@@H]([C@H](O)CC2CC(=O)NC(=O)C2)C1,-7.0%,-25.2,0.0329µM*,-68.7%,-6.6,?
O=C(CSC(=S)N1CCSCC1)c1ccccc1,2.7%,93.1*,440.2%,.,26.8*,147.1%
Cc1nc(Sc2ccc(Br)cc2)c(C#N)c(C)c1[N+](=O)[O-],-1.1%,-13.5,?,-2.8%,-2.6,9.28µM*
CCNc1nc(NCC)n2c(SC(C(=O)Nc3cc(C)ccc3C)c3ccccc3)nnc2n1 (stereo not drawn),4.3%,2.0,?,7.4%,-3.2,11.7µM*
CCC[C@@H](CNC)NC[C@H](Cc1ccccc1)NCCCCc1ccccc1,-11.1%,-11.4,?,-9.0%,-7.3,1.65µM*
SMILES,SARS PLP yeast,Shiga toxin inh,Pf growth 48h,NS1 inh,CHX counter,Pf growth 96h
O=c1c2ccccc2nnn1CCO,-0.9%,-3.4,40.4%,-3.9%,3.6,41.9%
CC(=O)c1cccc(NC(=O)NCc2ccccn2)c1,-0.8%,49.8*,132.4%,-2.2%,30.8*,.
Cc1nc2cc(NC(=O)Nc3cccc4ccccc34)ccc2n1C,0.2%,83.4,-49.2%,-0.2%,28.2,22.4%
CCc1ccccc1NC(=O)N1CCCC(CCC(=O)N(C)CCc2ccccn2)C1 (stereo not drawn),-1.5%,-3.3,-9.5%,0.4%,-1.4,?
COc1ccc(-c2[nH]ncc2CN2CCSCC2)c(OC)c1,-0.5%,-15.2,-0.9%,4.2%,-2.5,11.7µM*
C[C@@H](Oc1ccc(Oc2cnc3ccc(Cl)cc3n2)cc1)C(=O)O,.,.,.,-30.9%,.,.
COc1ccc(NC(=O)c2n[nH]c(=O)c3ccccc23)cc1S(=O)(=O)N1CCCCC1,-8.4%,-8.2,?,13.7%,-2.1,?
O=C(O)c1ccccc1Nc1ccc([N+](=O)[O-])cc1,-11.7%,32.0,41.1%,-54.6%,26.9*,?
COCCn1c(=NC(=O)c2ccc(S(=O)(=O)N3CCc4ccccc4C3)cc2)sc2cc(S(N)(=O)=O)ccc21,21.4%,-8.1,?,5.5%,-5.3,7.38µM*
CCOC(=O)C(NC(=O)c1ccccc1)(OCc1ccccc1)C(F)(F)F (stereo not drawn),5.7%,-3.1,14.3%,5.8%,-1.9,-7.6%
CCCNC(=O)COC(=O)c1cc(-c2ccc(OC)cc2)nc2ccccc12,-9.1%,13.6,42.9%,.,12.9*,81.0%
COc1ccc(OC)c(NC(=O)c2ccc(CSc3ncccn3)cc2)c1,-1.4%,29.1,-29.8%,-2.0%,2.6,2.5%
Cc1cc(OCC(=O)NNC(=S)NCC2CCCO2)cc(C)c1Cl (stereo not drawn),-8.4%,33.0,5.5%,27.7%,17.5*,-24.3%
CC(C)NC(=O)CCn1nc(-c2ccc(Cl)cc2)c2ccccc2c1=O,0.4%,-6.2,?,-3.5%,-3.6,?
COc1ccccc1NS(=O)(=O)c1cc(NC(=O)c2sccc2C)ccc1N1CCCC1,0.6%,50.3,?,19.9%,0.7,?
COc1ccccc1OCCC(=O)Nc1nc(C)cs1,1.5%,24.4,39.6%,-48.7%,15.1*,12.6%
CN(Cc1nc2ccccc2n1C)C(=O)c1ccco1,-8.4%,-23.4,14.8%,8.2%,-3.1,1.65µM*
COc1cc(-c2nc(CN3CCN(CC(C)C)C(=O)[C@@H]3C)c(C)o2)ccc1F,0.1%,-18.8,9.28µM*,3.4%,0.1,-29.3%
Cc1cc(C)nc(N2CCC(C(=O)O)CC2)n1,-5.0%,11.3,1.9%,4.3%,-0.4,34.5%
Cc1ccc(NC(=O)/C=C/c2ccc3c(c2)OCO3)cc1S(=O)(=O)N1CCOCC1,19.0%,3.1,-1.7%,-3.7%,13.0*,?
COCc1c(C(=O)N/N=C/c2c[nH]c3ccccc23)nnn1-c1nonc1N,1.4%,30.1,10.2%,-19.4%,-2.9,?
O=C(NCc1ccco1)c1cc(-c2ccccn2)nc2ccccc12,0.5%,54.4,-11.2%,-0.5%,1.6,-33.6%
Cc1ccsc1/C=N/NC(=O)c1cccnc1,-0.1%,25.1,-7.7%,1.8%,9.9*,23.5%
CCCCN(C)C(=O)c1cc2cc3ccc(OC)cc3nc2o1,-1.4%,79.3*,9.7%[0.00184 µM],-13.6%,28.9*,-21.9%
O=C1CC(NS(=O)(=O)c2ccccc2F)CN1c1ccc2c(c1)OCCO2 (stereo not drawn),0.8%,.,13.9%,.,.,-8.1%
COc1ccc(OC2C(=O)N(c3ccc(C)c(C)c3)C2c2ccc(OC)c(OC)c2)cc1 (stereo not drawn),?,-15.8,9.28µM*,?,-2.7,?
